The entries come from a sample that favours hits as a whole.
GIRK2 activator – GIRK2 channel activators by thallium flux | P48051 | HEK293 GIRK2/NPY4 cells, thallium flux fluorescence | activation (% efficacy), % for hits at 75 µM | 34,000 tested, under 10 active | AID 1259324;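 active = primary screen hit, no activity in plain HEK293 cells, and in GIRK2-only cells above 5% efficacy rising with concentration; inactive = the rest, including fluorescent compounds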;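 note: efficacy is normalized control-subtracted fluorescence 15 s after thallium addition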
AMPAR-TARP mod – modulators of AMPA receptor GluA2-stargazin complexes. O88602+P19491. HEK293 GluA2+stargazin, membrane potential dye (FDSS), glutamate EC50; hits were called plate by plate, in both directions. calls only at 30 µM. 40,000 tested, 3.5% active;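 active = any of four per-well response measures lying three or more SD from its plate-wide compound average, in either direction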
Target sequence (O88602 whole entry, looked up): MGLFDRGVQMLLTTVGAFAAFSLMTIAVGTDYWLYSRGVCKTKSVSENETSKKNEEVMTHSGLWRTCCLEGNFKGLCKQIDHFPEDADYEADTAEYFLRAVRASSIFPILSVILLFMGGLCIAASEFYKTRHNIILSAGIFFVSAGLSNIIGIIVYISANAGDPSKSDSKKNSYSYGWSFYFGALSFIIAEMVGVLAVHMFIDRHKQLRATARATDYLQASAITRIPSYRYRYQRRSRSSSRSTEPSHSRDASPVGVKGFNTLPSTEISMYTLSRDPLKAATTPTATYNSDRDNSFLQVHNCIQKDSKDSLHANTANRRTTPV
Target sequence (P19491 whole entry, looked up): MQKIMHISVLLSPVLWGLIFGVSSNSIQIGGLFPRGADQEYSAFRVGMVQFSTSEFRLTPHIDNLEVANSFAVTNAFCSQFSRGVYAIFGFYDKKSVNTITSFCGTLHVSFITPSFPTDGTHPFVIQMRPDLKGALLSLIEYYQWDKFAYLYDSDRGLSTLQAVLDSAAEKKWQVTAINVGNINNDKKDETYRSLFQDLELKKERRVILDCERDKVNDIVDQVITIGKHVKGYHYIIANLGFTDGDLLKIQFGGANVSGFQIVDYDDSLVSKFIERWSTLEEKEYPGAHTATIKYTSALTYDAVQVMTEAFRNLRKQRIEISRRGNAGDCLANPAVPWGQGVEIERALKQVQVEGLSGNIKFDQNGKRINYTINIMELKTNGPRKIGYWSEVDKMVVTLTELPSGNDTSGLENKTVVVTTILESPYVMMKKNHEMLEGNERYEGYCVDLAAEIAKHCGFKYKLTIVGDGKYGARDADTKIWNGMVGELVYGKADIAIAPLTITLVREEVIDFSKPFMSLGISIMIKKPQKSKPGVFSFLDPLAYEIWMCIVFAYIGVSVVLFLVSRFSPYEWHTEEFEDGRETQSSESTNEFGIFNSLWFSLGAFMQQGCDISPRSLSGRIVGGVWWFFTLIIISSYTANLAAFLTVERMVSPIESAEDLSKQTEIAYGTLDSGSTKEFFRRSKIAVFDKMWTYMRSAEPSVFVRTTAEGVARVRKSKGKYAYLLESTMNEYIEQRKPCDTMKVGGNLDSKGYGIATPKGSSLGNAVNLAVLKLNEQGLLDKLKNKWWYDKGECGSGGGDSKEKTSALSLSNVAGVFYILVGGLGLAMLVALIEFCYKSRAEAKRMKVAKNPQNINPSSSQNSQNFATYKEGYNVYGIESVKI
Numbers without * were called inactive; i = inactive; . = no result given; + = active, no number.

SMILES	GIRK2 activator	AMPAR-TARP mod
O=C(/C=C/c1ccccc1)NCC1CCN(C(=O)c2cc3ccccc3o2)CC1	i	+
COc1ccc(S(=O)(=O)CCCC(=O)Nc2nc(-c3cccc([N+](=O)[O-])c3)cs2)cc1	i	i
CC(C)N(Cc1ccccc1)C(=O)c1cc2cccnc2n(Cc2ccc(F)cc2)c1=O	i	i
Cc1cc(N2CCN(C)CC2)nc(SCC2COc3ccccc3O2)n1 (configuration not stated)	.	+
COCCN1CCC(CNC(=O)C(=O)NC2CCCCCC2)CC1	i	i
CCOc1ccc2ccccc2c1C(=O)NCC(O)Cc1ccccc1 (configuration not stated)	i	+
O=C(c1ccc(Br)o1)N1CCC(Cn2cnc3ccccc32)CC1	i	+
CC(=O)N1CCc2c(sc3nc(SCc4cccc([N+](=O)[O-])c4)n(Cc4ccco4)c(=O)c23)C1	i	+
CCOc1ccc(NC2=C/C(=N/S(=O)(=O)c3ccc(OC)cc3)c3ccccc3C2=O)cc1	.	i
Cc1ccccc1-n1nnnc1SCC(=O)Nc1ccc(S(N)(=O)=O)cc1	i	i
N#Cc1ccccc1NC(=O)CSc1nccnc1N1CCSCC1	i	i
COCCn1c(=NC(=O)c2ccno2)sc2cc(F)cc(F)c21	i	+
CCc1ccc(NC(=O)C(=O)Nc2ccc([N+](=O)[O-])cc2)cc1	.	i
Cc1cc(C)c2sc(N(CCCN(C)C)C(=O)c3ccn(C)n3)nc2c1	i	+
Cc1nnc(NC(=O)CSc2nc(=O)n(N3CCN(C)CC3)c3c2CCCC3)s1	i	i
COc1cccc(C(=O)CSc2cc(N3CCOCC3)ncn2)c1	i	i
Cn1cccc1CN(C(=O)Cc1cccs1)C1CC1	i	.
Cc1nnsc1C(=O)N1CCC(CNC(=O)Nc2cccc(Cl)c2)CC1	i	+
O=C(Nc1cccc(N2CCCC2=O)c1)c1ccccc1Br	.	i
Cn1c(=O)c2c(SCC(=O)NCc3ccc4c(c3)OCO4)ccnc2n(C)c1=O	i	i
CC1CCN(C(=O)CSc2ccnc3c2c(=O)n(C)c(=O)n3C)CC1	.	i
CCOC(=O)Cn1c(=NC(=O)c2cc(C)no2)sc2cccc(F)c21	i	i
COc1ccc(OC)c2sc(N(CCN3CCOCC3)C(=O)/C=C/c3ccc([N+](=O)[O-])cc3)nc12	i	i
O=C(N1CCC(Cn2cccn2)CC1)C1(c2ccc(Cl)cc2)CCCC1	i	+
CC(C)N1CCc2c(sc(NC(=O)c3ccco3)c2-c2nc3ccccc3s2)C1	.	+
SMILES	GIRK2 activator	AMPAR-TARP mod
COc1ccc(S(=O)(=O)N2CCN(c3ccc(-c4cccs4)nn3)CC2)cc1OC	i	i
Cc1c(C(=O)NCc2ccc(Cl)cc2)nnn1-c1ccccc1	i	i
Cc1ccc(S(=O)(=O)N2CCCCC2CC(=O)NC2CCCCCC2)cc1 (configuration not stated)	.	+
COc1ccccc1OCC(=O)Nc1ccc2c(c1)N(C(=O)C1CC1)CC2	i	i
CCCC(CCC)C(=O)NCCNC(=O)c1ccc(NC(C)=O)cc1	i	i
O=C(CC1CCCC1)N1CCN(c2ncnc3c2nnn3-c2ccccc2)CC1	.	i
Cc1c(Cl)cccc1NC(=O)c1ccc(=O)n(Cc2cccc([N+](=O)[O-])c2)c1	i	i
O=C(c1ccccc1C(F)(F)F)N1CCC(Cn2cccn2)CC1	i	+
CC(=O)Nc1ccc(S(=O)(=O)Nc2ccc3c(c2)N(C(=O)C2CC2)CC3)cc1	i	i
CSc1ncccc1C(=O)N1CCC(CNC(=O)c2ccc(F)cc2Cl)CC1	i	i
O=S(=O)(Cc1ccc(Cl)cc1)NCC(c1ccco1)N1CCOCC1 (configuration not stated)	i	+
CCn1c(=O)c2c(nc3n(-c4ccc(OC)cc4)c(C)c(C)n23)n(C)c1=O	.	i
CCN(CC)c1ccc(C2C(C(=O)Nc3cccc(C(F)(F)F)c3)=C(C)NC3=C2C(=O)CCC3)cc1 (configuration not stated)	.	i
CC(C)N1CCc2c(sc(NC(=O)c3ccc(Cl)s3)c2-c2nc3ccccc3s2)C1	.	+
CCOC(=O)Cn1c(=NC(=O)c2ccn(C)n2)sc2cc3c(cc21)OCCO3	i	i
Cc1ccc(S(=O)(=O)NCCn2nc(-c3ccc(Cl)cc3)ccc2=O)cc1C	.	i
CC(=O)N1CCN(S(=O)(=O)c2ccc(C(=O)Nc3nnc(C(C)C)s3)cc2)CC1	i	i
Cn1ccnc1N1CCN(C(=O)c2ccc3c(c2)OCO3)CC1	i	i
CCc1ccc(/C=C/C(=O)Nc2nc(CC(C)=O)ns2)o1	.	i
CCN(CC)CCN1C(=O)C(=O)C(=C(O)c2ccc(Cl)cc2)C1c1ccccn1 (configuration not stated)	i	.
COc1ccc(-c2noc(C3CCN(S(=O)(=O)c4ccc(C)cc4)CC3)n2)cc1	i	+
COc1ccc(S(=O)(=O)Nc2ccc3c(c2)N(C(=O)C(C)(C)C)CC3)cc1	i	+
COc1ccc(Cl)cc1NC(=O)CCc1csc(NC(=O)c2cccs2)n1	i	i
CN(C)C(CNC(=O)Nc1ccccc1)c1cccc2ccccc12 (configuration not stated)	.	i
O=C(Cc1ccc([N+](=O)[O-])cc1)N/N=C\c1cccs1	i	.
SMILES	GIRK2 activator	AMPAR-TARP mod
COc1ccc(C(=O)Nc2nnc(-c3ccc(OC)c(OC)c3)o2)cc1OC	i	+
COc1ccccc1CCNC(=O)Cc1csc(Nc2ccc(S(C)(=O)=O)cc2)n1	i	i
Cc1nc(CSc2nnc(Cc3c(C)[nH]c(=O)[nH]c3=O)o2)cs1	i	i
COc1cc([N+](=O)[O-])cc2cc(C(=O)NC(C)c3ccccc3)c(=O)oc12 (configuration not stated)	i	i
CN(c1ccsc1C(=O)Nc1cccc(Cl)c1)S(=O)(=O)c1ccccc1	i	i
COC(=O)c1ccccc1NC(=O)Cn1c(=O)c(CNc2ccccc2)cc2ccc(OC)cc21	i	i
Cc1ccc(CNC(=O)CSc2nnc(-c3ccncc3)o2)cc1	i	i
CSCCC(C)(O)CNS(=O)(=O)c1ccc(Br)s1 (configuration not stated)	.	i
CCOc1ccc2ccccc2c1C(=O)Nc1ccc(N2CCCC2=O)c(OC)c1	i	i
COc1ccccc1CNC(=O)CCc1csc(NC(=O)c2ccc(F)cc2)n1	i	i
CCCc1nnc2c(=O)n(-c3cc(C)cc(C)c3)ccn12	i	+
Cc1c(C)n2c3c(=O)n(CCCc4ccccc4)c(=O)n(C)c3nc2n1C(C)C	i	+
COc1ccc(-c2nnc3ccc(OCCNC(=O)c4ccco4)nn23)cc1	i	+
COC(=O)c1ccc2c(=O)n(CCC(=O)NCCCN3CCOCC3)c(=S)[nH]c2c1	i	+
N#C/C(=C\N1CCN(Cc2ccc3c(c2)OCO3)CC1)C(=O)NCc1ccccc1	i	i
COc1ccc(S(=O)(=O)c2c(C)cc(C)n(CC(=O)Nc3cc(OC)ccc3OC)c2=O)cc1	i	i
COc1ccc(S(=O)(=O)Nc2nc(CCC(=O)Nc3nnc(C)s3)cs2)cc1	i	+
CC1=C(C(=O)Nc2cc(C(F)(F)F)ccc2Cl)C(c2ccc(C)cc2)C2=C(CCCC2=O)N1 (configuration not stated)	.	+
O=C(Cc1cccs1)N1CCN(c2ccccn2)CC1	.	i
CCOC(=O)N1CCc2nc(NC(=O)c3ccc([N+](=O)[O-])s3)sc2C1	.	+
CCc1nc2sc(C(c3ccc(F)cc3)N3CCN(Cc4ccccc4)CC3)c(O)n2n1 (configuration not stated)	.	i

Bioassay records as filed in PubChem BioAssay.
